aSyn 5UTR inh: MLPCN primary screen, SNCA 5' untranslated region; alpha-synuclein 5'UTR reporter, inhibitor activity; inhibition, % (tested at 7.5 µM); 0.82% of 300,000 active; in the data active = inhibition above about 60%;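 note: H4 neuroglioblastoma cells stably carrying SNCA 5'UTR luciferase fusion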
APP transl inh: APP translation inhibition. SH-SY5Y APP 5'UTR-luciferase reporter, luminescence. inhibition, % at 2 µM. 0.82% of 190,000 active;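 active = inhibition above a set limit, derived from the sample mean plus 3 SD, cut at about 45% in these data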
IEC-6 cytotox: kills IEC-6 intestinal cells in KLF5 counter-screen; 0.78% of 290,000 active; IEC-6 cytotoxicity, luminescence viability; inhibition, % at 5 µM; in the data active = inhibition above about 22%
Ba/F3 V617F tox: loss of viability in JAK2V617F-driven Ba/F3 cells; Ba/F3 EpoR-JAK2V617F viability, ATP luminescence; AID 1446; inhibition, % at 5.6 µM; 1.1% of 220,000 active;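 active = inhibition above the campaign mean plus 3 SD over all tested compounds, cut at about 24% in these data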;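 note: cytokine-independent growth of Ba/F3 cells driven by EpoR plus mutant JAK2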
BaF3 parental: counter-screen for JAK2V617F inhibitors: parental Ba/F3 viability inhibitors | 1.1% of 220,000 active | CellTiter-Glo ATP luminescence | inhibition, % at 5.6 µM | AID 1486;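 active = inhibition above a per-campaign cutoff, the mean inhibition of all tested compounds plus 3 SD, cut at about 27% in these data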
KLF5 inhibitor: inhibitors of KLF5 expression | DLD-1 KLF5 promoter-luciferase reporter, luminescence | inhibition, % at 5 µM | 0.23% of 290,000 active;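 active = inhibition above a per-plate limit of that plate's mean compound inhibition plus 3 SD, cut at about 60% in these data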;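 note: higher means less KLF5 promoter-driven luciferase light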
Each line names hits and unclear results; the compound was inactive in the other large screens. Compounds with a hit are over-represented: about 2.2% of the library has one in this group of screens.

CN1/C(=C\C=C2/C(=O)Oc3ccccc3C2=O)C(C)(C)c2ccccc21	none
CCCn1c(CN(Cc2ccccc2)Cc2ccccc2)nc2c1c(=O)n(C)c(=O)n2C	none
CCCn1c(=O)c(C(=O)OCC)c(O)c2cc(Br)ccc21	none
NC(=O)CSc1ncnc2c1nnn2Cc1ccc(F)cc1	none
O=c1[nH]c(SCc2nc3ccccc3n2Cc2ccccc2)nc2ccccc12	none (no result: APP transl inh)
CC(C)c1ccc2c(c1)C(N1CCNCC1)Cc1ccc(F)cc1S2 (configuration not stated)	aSyn 5UTR inh 75 (no result: APP transl inh, IEC-6 cytotox, Ba/F3 V617F tox, BaF3 parental, KLF5 inhibitor)
O=C(COc1ccc(Cl)cc1)Nc1ccc(N2CCN(C(=O)c3ccco3)CC2)cc1	none
Cc1cc(C(=O)OCc2nc3ccccc3s2)c(C)o1	none
Nc1cccc(CCc2nc3cc4ccccc4cc3[nH]2)c1	IEC-6 cytotox 49, Ba/F3 V617F tox 88, BaF3 parental 51
CC(C)CCNC(=O)c1ccc(OC2CCN(S(=O)(=O)N(C)C)CC2)cc1	BaF3 parental 27
COc1ccc(C2c3ccc4ccccc4c3Oc3ncn(CCN4CCOCC4)c(=N)c32)cc1OC (configuration not stated)	aSyn 5UTR inh 105 (no result: APP transl inh)
Cc1cc(NC(=O)CSc2nnc(-c3ccc(O)cc3)o2)no1	none (no result: APP transl inh)
COc1ccc(-c2c[n+](CC(=O)OC3CC(C)CCC3C(C)C)c3n2CCC3)cc1 (configuration not stated)	Ba/F3 V617F tox 99.2, BaF3 parental 81.5
Cc1cc(=O)oc(C)c1C(=O)NCc1ccccn1	none
O=C(O)C1C2C=CC(C2)C1C(=O)NCCc1ccccc1 (configuration not stated)	none
Nc1ccc(Nc2ccc([N+](=O)[O-])cc2[N+](=O)[O-])cc1	none
CCC(=O)NC(c1ccco1)c1cc(Cl)c2cccnc2c1O (configuration not stated)	aSyn 5UTR inh 100
OC(COCC1COc2ccccc2O1)CN1CCN(c2ccccn2)CC1 (configuration not stated)	none
N#Cc1c(NC(=O)CSc2ncn[nH]2)sc2c1CCCC2	aSyn 5UTR inh 84 (no result: APP transl inh)
CCN1CCN(S(=O)(=O)c2cc(C(=O)O)ccc2Cl)CC1	none (no result: APP transl inh)
CCCCc1c(CCC)c(=N)c2ccccc2n1C	Ba/F3 V617F tox 75.8, BaF3 parental 68.4
CCOC(=O)c1c(C)nn(-c2ccc(NC(=O)c3c(C)noc3C)cc2)c1C	none (no result: APP transl inh, Ba/F3 V617F tox, BaF3 parental)
CC(=O)n1cc(-c2ccncc2)c2ccccc21	APP transl inh 46.3
COc1ccc(Oc2nc3ccccc3nc2C(F)(F)F)cc1	none
CSc1ccc(/C=C(\NC(=O)c2ccc(C)cc2)C(=O)NN)cc1	BaF3 parental 56.8 (no result: APP transl inh)
O=C(c1ccc(SCc2cccc(Br)c2)c([N+](=O)[O-])c1)N1CCN(c2ccccn2)CC1	none
O=[N+]([O-])c1cc(/C=N/n2cnnc2)ccc1N1CCCC1	aSyn 5UTR inh 65
Cc1ccc(/C=N/NC(=O)Cc2ccc(Cl)cc2)c(O)c1	aSyn 5UTR inh 66 (no result: APP transl inh, Ba/F3 V617F tox, BaF3 parental)
COc1ccc(OCC(=O)NNC(=O)c2cccc(S(=O)(=O)N(C)C)c2)cc1	APP transl inh 50.5
COc1cccc(-c2nnc(NC(=O)c3cccc(F)c3)o2)c1	none (no result: APP transl inh, IEC-6 cytotox, Ba/F3 V617F tox, BaF3 parental, KLF5 inhibitor)
CN1/C(=C\C(=O)Nc2ccc(Br)cc2)C(C)(C)c2ccccc21	none
COc1ccccc1C(CCNCc1ccccc1)c1ccc(OC(C)C)cc1 (configuration not stated)	none (no result: APP transl inh, Ba/F3 V617F tox, BaF3 parental)
CCn1ccc(=N)cc1	none
Cc1ccc(C(C)C)c(OCC(=O)NN=C2CCCCCCC2)c1	APP transl inh 86
CCn1c(SCC(=O)NCc2ccco2)nc2ccccc2c1=O	none
CCn1c(C)[n+](Cc2ccccc2)c2ccc(Cl)cc21	Ba/F3 V617F tox 27.5, BaF3 parental 33.4
O=C(NC(=S)Nc1ccc(F)cc1)C1CCCCC1	none (no result: APP transl inh, Ba/F3 V617F tox, BaF3 parental)
O=S(=O)(Nc1ccc(N2CCCCC2)cc1)c1ccc(F)cc1	none (no result: APP transl inh)
Cc1sc2ncnc(NCCc3ccc(S(N)(=O)=O)cc3)c2c1C	Ba/F3 V617F tox 51, BaF3 parental 58
Cc1c(C(C)C)c(=O)n(-c2ccc(S(=O)(=O)NC3CCCCC3)cc2)n1C	Ba/F3 V617F tox 37, BaF3 parental 41
CC(=O)Nc1ccc(NC(=O)/C(Cl)=C/c2ccccc2)cc1	BaF3 parental 93
CC(=O)Nc1ccc(NC(=O)c2c(C)c(-c3ccccc3)nc3ccccc23)cc1	none (no result: APP transl inh, IEC-6 cytotox, Ba/F3 V617F tox, BaF3 parental, KLF5 inhibitor)
COc1cc(C(=O)NC(=S)N(C)Cc2ccccc2)cc(OC)c1OC	none
O=C1CCC2S/C(=C/Nc3ccc(C(F)(F)F)cc3)C(=O)N12 (configuration not stated)	aSyn 5UTR inh 99, APP transl inh 72
CCN(CC(=O)N1CCCCC1)S(=O)(=O)c1ccccc1	none (no result: APP transl inh, Ba/F3 V617F tox, BaF3 parental)
CS(=O)(=O)N1CCC(C(=O)Nc2c(F)cccc2F)CC1	BaF3 parental 70
CC1(C)CC2(C)OCCN2C(=S)N1 (configuration not stated)	none (no result: APP transl inh)
CC(=O)NC1C(Oc2ccccc2C)OC(CO)C(O)C1O (configuration not stated)	none
COc1ccc(OCC(=O)Nc2ccc(N3CCN(C(=O)c4ccco4)CC3)cc2)cc1	BaF3 parental 90
CCOC(=O)c1c2c(n(C)c1COC)C(=O)C(=O)c1ccc(Br)cc1-2	aSyn 5UTR inh 92.1
N#CC(C#N)=c1ccc2c(c1)N1C(c3ccccc3)=CC(c3ccccc3)C3CCCCC31N=2 (configuration not stated)	none (no result: APP transl inh)
O=C(CSc1nnc(-c2ccncc2)n1Cc1ccco1)Nc1cccc(O)c1	none
Cc1ccc(S(=O)(=O)NCc2ccncc2)cc1C	Ba/F3 V617F tox 48, BaF3 parental 75
CCOc1ccc2nc(NC(=O)c3ccc(OCC4CCCO4)cc3)sc2c1 (configuration not stated)	Ba/F3 V617F tox 55.9, BaF3 parental 60.1
CN1CCN(C2Cc3ccc(F)cc3Sc3cc(F)c(Cl)cc32)CC1 (configuration not stated)	aSyn 5UTR inh 102 (no result: APP transl inh, IEC-6 cytotox, Ba/F3 V617F tox, BaF3 parental, KLF5 inhibitor)
Cc1c(Cl)cccc1NC(=O)Cn1cnc(S(=O)(=O)N2CCCC2)c1	none (no result: APP transl inh, Ba/F3 V617F tox, BaF3 parental)
COc1ccc(C2C(C(=O)Nc3cccc(C)n3)CCC(=O)N2c2ccc(OC)cc2)cc1 (configuration not stated)	aSyn 5UTR inh 73
Cc1ccccc1-n1cnc2cc(NCc3cccs3)ccc21	none
CCCOc1ccc(CCCN=C(N)N)cc1Cl	Ba/F3 V617F tox 25, BaF3 parental 46 (no result: APP transl inh)
Cc1ccc(Cn2c(O)c(N=NC(=S)Nc3ccccc3F)c3cc(S(=O)(=O)N4CCOCC4)ccc32)cc1	aSyn 5UTR inh 66, APP transl inh 50
CC(C)CC(=O)Nc1ccc(C(=O)NNC(=S)NC(=O)C2CCCCC2)cc1	aSyn 5UTR inh 66.6
C=CC#CC[N+]1(CC#Cc2ccccc2)CCOCC1	none
Cc1cc(NC(=O)CSc2nc3c(C)ccc(C)c3cc2C#N)no1	none (no result: APP transl inh, Ba/F3 V617F tox, BaF3 parental)
C=CCN=c1scc(-c2ccccc2)n1/N=C/c1ccccn1	IEC-6 cytotox 31, Ba/F3 V617F tox 53, BaF3 parental 57
COCC(C)NC(=O)NC1(C(F)(F)F)Oc2ccc(Cl)cc2O1 (configuration not stated)	Ba/F3 V617F tox 38, BaF3 parental 35
O=[N+]([O-])c1cccc(-c2nnc(-c3ccccc3)o2)c1	aSyn 5UTR inh 68
COc1ccc(-c2cn(-c3ccc(Cl)cc3)c3[n+]2CCCCC3)cc1	Ba/F3 V617F tox 71, BaF3 parental 68 (no result: APP transl inh)
CN1CCN(CCCNC(=O)c2ccc(/C=C3\Oc4ccccc4N(Cc4ccccc4F)C3=O)cc2)CC1	none (no result: APP transl inh, Ba/F3 V617F tox, BaF3 parental)
COc1cccc(C2CC(=O)Nc3cc4c(cc32)CCC4)c1 (configuration not stated)	aSyn 5UTR inh 84, APP transl inh 57, IEC-6 cytotox 46, Ba/F3 V617F tox 38, BaF3 parental 45
Cc1cc(C)c(NC(=O)CCn2nnc3ccccc32)c(C)c1	none
Cc1cc(C)nc(/N=C(\N)Nc2cccc(OCc3ccccc3)c2)n1	none (no result: APP transl inh)

Screens (PubChem BioAssay)
